Consider four molecules from PubChem BioAssay.

The structures appear in SMILES notation. Results filed as inconclusive are left out. Activity calls are given as the source filed them.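 The calls were made as follows, unless noted: active = GFP response, as percent of the DMSO control, above the screen-wide mean plus 3 SD, about 139; inconclusive = no response measured because the compound's own fluorescence interfered; inactive = the rest.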

Assay [1] is described as follows: rapamycin-like changes in RPL19A-GFP expression – cell-based, S. cerevisiae, multiplex flow cytometry, primary screen (AID 1862; in the data active = percent of DMSO control GFP below about 86%;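 also: lower values mimic rapamycin by blocking the RPL19A rise seen in DMSO cells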). To be noted: S. cerevisiae RPL19A-GFP strain, flow cytometry fluorescence, 3 h; at 10 µM; stronger effect = lower value.
Assay [2] in a line: TOR pathway GLN3 branch reporter MEP2-GFP changes – S. cerevisiae, multiplex flow cytometry, primary screen (AID 1867).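 Also: median GFP channel fluorescence of barcode-gated MEP2-GFP cells measured by flow cytometry.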 The note with it: S. cerevisiae MEP2-GFP strain, 3 h, at 10 µM, stronger effect = higher value, 100% means same as DMSO wells.
Assay [3] can be described thus: TOR pathway RTG branch CIT2 reporter changes – S. cerevisiae, GFP fusion, multiplex flow cytometry, primary screen (AID 1870;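 active = percent response above a set limit, the screen-wide mean plus 3 SD, cut at about 130% in these data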;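 also: barcoded CIT2-GFP strain pooled with four other GFP strains with rapamycin as positive control; median GFP fluorescence per well over plate mean of DMSO wells so 100% = DMSO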). To be noted: S. cerevisiae CIT2-GFP expression, 3 h, at 10 µM, stronger effect = higher value.
Assay [4] can be described thus: TOR pathway LAP4-GFP level changes – S. cerevisiae, multiplex flow cytometry, primary screen (AID 1873;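 active = GFP signal, as percent of the solvent control, above the screen mean plus 3 SD, about 149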). To be noted: S. cerevisiae LAP4-GFP expression, 3 h, at 10 µM, stronger effect = higher value.
A short description of assay [5]: yeast AGP1-GFP level changes, GLN3 branch – cell-based, multiplex flow cytometry, S. cerevisiae, primary screen (AID 1887;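 active = GFP signal above the screen-wide mean plus 3 SD, that is over about 124.5% of the solvent control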;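 also: AGP1-GFP fusion strain of S. cerevisiae within a five-strain barcoded multiplex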). The note with it: 3 h, at 10 µM, stronger effect = higher value.
A short description of assay [6]: reduced mouse 2C T cell binding to pMHC/ICAM-1 vesicles – MLPCN validation set, flow cytometry, LFA-1/ICAM-1 modulator project, pilot screen (AID 2523;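 active = response below a set limit, under 55% cells CD8-positive and vesicle-bound, and CD8 cells' 90th-percentile brightness under 279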;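 as to vesicle binding response: mean PE anti-B7-1 fluorescence of CD8+ cells relative to row control; 100% = QL9-loaded vesicles with DMSO vehicle in the same plate row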). The note with it: 2C mouse CD8+ T cells, at 7 µM, stronger effect = lower value; double positive events: measured here: CD8+/vesicle+ event percentage.
Assay [7] addresses Integrin beta-1 (Homo sapiens) + Integrin alpha-4 (Homo sapiens) (UniProt P13612+P05556). The experiment in a line: alpha4beta1 integrin LIBS antibody binding reduction – U937 cells, HUTS-21 mAb, flow cytometry, validation set, VLA-4 allosteric modulator project, pilot screen (AID 2674;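 active = inhibition above 50%, about 3 SD of the validation set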;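 also: antibody binding induced by the VLA-4 ligand LDV present at three times its Kd; 0% = LDV ligand with antibody and no compound and 100% = antibody without LDV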). The note with it: HUTS-21 LIBS mAb binding, at 6.7 µM, stronger effect = higher value, binding induced by LDV ligand.

Assay [8] can be described thus: calorie-restriction mimetic ROS inhibitors, yeast – validation compound set, pilot screen (AID 2706;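 active = superoxide response below 65% of plate, a cut near 3 SD across the whole screen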;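 also: yeast exposed to compound for one week at 30 degrees C before staining; 100% = mean of all compound wells on the same plate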). To be noted: S. cerevisiae aging, superoxide DHE fluorescence; at 10 µM; stronger effect = lower value.
The target of assay [9] is Beta-adrenergic receptor kinase 1 (Homo sapiens) (UniProt P25098). As to the kind of experiment: GRK2 binders displacing RNA aptamer, biochemical, validation, human GRK2, bead flow cytometry (AID 488806;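 active = aptamer binding inhibition above 30%, about 3 SD of noise from non-fluorescent compounds; inactive = inhibition at or below 30%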). To be noted: bead-bound GRK2, FAM-aptamer displacement, at 10 µM, stronger effect = higher value.
The target of assay [10] is Beta-2 adrenergic receptor (Homo sapiens) (UniProt P07550). The experiment in a line: agonist-induced loss of surface beta2AR – cell-based, FAP fluorogen, flow cytometry, validation set, pilot screen (AID 504459;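 active = percent response above 42, roughly 3 SD of non-fluorescent test compounds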;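 also: agonist-driven loss of surface beta2AR via internalization measured by FAP dye flow cytometry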). To be noted: Am2.2-beta2AR cells, at 10 µM, stronger effect = higher value.
The target in assay [11] is AP-2 complex subunit beta (Homo sapiens) (UniProt P63010). The experiment in a line: beta-arrestin/AP2 interaction blockers – biochemical, validation set, GST-AP2 beads, flow cytometry, pilot screen (AID 504541;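 active = inhibition above 54%, about 3 SD of non-fluorescent compounds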;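 also: AP2 carries R879A mutation and is captured from E. coli lysate; bead-bound FITC arrestin peptide fluorescence measuring arrestin peptide binding to AP2; 0% = DMSO wells and 100% = excess unlabeled arrestin peptide control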). To be noted: FITC arrestin peptide, at 10 µM, stronger effect = higher value, AP2 beta2 appendage fragment, R879A mutant.
Assay [12] is described as follows: cytosolic pH regulators acting via V-ATPase – S. cerevisiae, pHLuorin, HTS validation (AID 504600; in the data active = response above about 15%;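 also: plate controls were DMSO for no effect and reference compound for full effect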). The note with it: V-ATPase proton transport, at 10 µM, stronger effect = higher value.
The test system of assay [13] is anti-desmoglein-3 scFv antibody binding to human DSG3. As to the kind of experiment: blockers of pathogenic pemphigus antibody–desmoglein-3 binding – biochemical, validation compound set, bead-based, flow cytometry, pilot screen (AID 588368;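 active = binding below the plate cutoff, the plate median minus 3 SD, with a reading above zero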;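 also: signal is the median channel fluorescence of bead-bound GFP antibody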). The note with it: Protein G beads, DSG3-Fc, scFv-GFP binding, at 10 µM, stronger effect = lower value.
Assay [14] can be described thus: Nile Red efflux blockade in pump-expressing yeast – validation compound set, multiplex, phenotypic, pilot screen (AID 588506;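 active = efflux inhibition above 0.42, the validation set average plus 4 SD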;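 also: Nile Red retained in cells so higher fluorescence means more efflux inhibition; 0 = negative control wells and 1 = enniatin B 25 µM full block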). To be noted: S. cerevisiae pump-expressing triplex, Nile Red efflux flow cytometry; at 10 µM; stronger effect = higher value; the pumps come from Candida albicans.
Assay [15] concerns the target ATP-binding cassette sub-family B member 6 (Homo sapiens) (UniProt Q9NP58). The experiment in a line: blockers of ABCB6-driven porphyrin uptake – K562-ABCB6 cells, flow cytometry, validation set, pilot screen (AID 588550;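 active = inhibition above the screen-wide mean plus 3 SD, about 51%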;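 also: 0% = DMSO wells and 100% = benzethonium chloride 70 µM positive control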). To be noted: K562-ABCB6 porphyrin accumulation, 1 h, at 10 µM, stronger effect = higher value.
A short description of assay [16]: AML differentiation inducers, ER-HoxA9 marrow cells – cell-based, GFP/MAC1 double positive, flow cytometry, validation set, primary screen (AID 588685;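 active = differentiation response of at least 50%, scaled between solvent and reference control, from cells with both markers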;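 also: compound exposure lasts four days before antibody staining and flow analysis; 0% = DMSO wells and 100% = 5 µM fulvestrant positive control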). The note with it: stronger effect = higher value, normalized: vehicle 0, fulvestrant 100.

Sequence of AP-2 complex subunit beta (Homo sapiens) (P63010 whole entry, looked up, the tested form may be a part, one chain of several): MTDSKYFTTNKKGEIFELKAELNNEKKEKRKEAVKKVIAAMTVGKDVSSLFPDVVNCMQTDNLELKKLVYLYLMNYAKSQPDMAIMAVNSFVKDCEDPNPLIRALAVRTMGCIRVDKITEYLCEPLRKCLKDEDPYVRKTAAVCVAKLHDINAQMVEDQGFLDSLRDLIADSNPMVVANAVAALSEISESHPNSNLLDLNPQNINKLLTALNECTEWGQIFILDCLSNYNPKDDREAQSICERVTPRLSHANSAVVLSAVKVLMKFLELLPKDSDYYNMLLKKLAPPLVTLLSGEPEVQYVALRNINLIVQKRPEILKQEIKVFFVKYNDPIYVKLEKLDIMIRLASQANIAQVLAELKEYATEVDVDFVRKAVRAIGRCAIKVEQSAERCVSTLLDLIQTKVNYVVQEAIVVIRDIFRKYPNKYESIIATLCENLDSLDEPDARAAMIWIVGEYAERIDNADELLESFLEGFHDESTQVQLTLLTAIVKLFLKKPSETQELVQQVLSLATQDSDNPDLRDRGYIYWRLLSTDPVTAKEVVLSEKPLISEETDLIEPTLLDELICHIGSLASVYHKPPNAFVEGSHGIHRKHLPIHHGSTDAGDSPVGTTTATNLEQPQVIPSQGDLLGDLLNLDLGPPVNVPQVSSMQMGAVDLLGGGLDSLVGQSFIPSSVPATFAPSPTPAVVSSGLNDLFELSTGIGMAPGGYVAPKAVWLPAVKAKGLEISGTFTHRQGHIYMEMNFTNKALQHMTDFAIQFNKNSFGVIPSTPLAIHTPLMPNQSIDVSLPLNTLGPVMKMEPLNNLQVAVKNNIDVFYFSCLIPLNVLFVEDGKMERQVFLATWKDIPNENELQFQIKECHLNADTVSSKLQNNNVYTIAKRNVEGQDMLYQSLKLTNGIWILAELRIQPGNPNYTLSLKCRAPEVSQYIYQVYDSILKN
Sequence of Beta-adrenergic receptor kinase 1 (Homo sapiens) (P25098 whole entry, looked up): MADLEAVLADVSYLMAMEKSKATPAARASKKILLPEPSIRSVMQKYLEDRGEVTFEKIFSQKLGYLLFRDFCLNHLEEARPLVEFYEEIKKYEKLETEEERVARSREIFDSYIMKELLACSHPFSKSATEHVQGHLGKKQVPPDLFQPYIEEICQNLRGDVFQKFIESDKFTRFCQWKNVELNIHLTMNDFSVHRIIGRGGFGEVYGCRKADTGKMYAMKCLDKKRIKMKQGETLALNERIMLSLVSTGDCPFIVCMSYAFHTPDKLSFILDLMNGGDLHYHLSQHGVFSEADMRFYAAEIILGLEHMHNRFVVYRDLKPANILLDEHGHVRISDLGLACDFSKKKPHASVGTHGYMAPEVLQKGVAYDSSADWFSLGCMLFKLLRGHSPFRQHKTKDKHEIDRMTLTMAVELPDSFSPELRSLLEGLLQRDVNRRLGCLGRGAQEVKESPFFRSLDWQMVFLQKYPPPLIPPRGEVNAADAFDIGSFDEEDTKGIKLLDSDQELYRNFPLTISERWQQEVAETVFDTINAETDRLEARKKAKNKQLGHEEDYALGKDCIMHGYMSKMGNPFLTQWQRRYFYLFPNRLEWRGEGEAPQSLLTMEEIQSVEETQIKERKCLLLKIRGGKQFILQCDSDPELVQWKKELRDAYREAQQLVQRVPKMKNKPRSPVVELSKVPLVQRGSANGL
Sequence of Beta-2 adrenergic receptor (Homo sapiens) (P07550 whole entry, looked up): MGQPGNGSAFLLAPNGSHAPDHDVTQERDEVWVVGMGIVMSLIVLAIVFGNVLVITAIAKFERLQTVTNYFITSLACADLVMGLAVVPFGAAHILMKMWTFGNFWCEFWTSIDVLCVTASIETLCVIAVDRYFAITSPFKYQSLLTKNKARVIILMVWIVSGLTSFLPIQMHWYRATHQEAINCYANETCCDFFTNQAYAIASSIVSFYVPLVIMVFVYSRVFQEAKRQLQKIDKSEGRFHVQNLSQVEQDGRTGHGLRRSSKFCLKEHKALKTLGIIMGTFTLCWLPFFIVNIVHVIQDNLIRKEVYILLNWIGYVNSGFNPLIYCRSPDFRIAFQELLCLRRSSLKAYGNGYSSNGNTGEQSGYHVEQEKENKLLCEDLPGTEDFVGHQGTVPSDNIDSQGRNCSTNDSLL
Sequence of Integrin beta-1 (Homo sapiens) + Integrin alpha-4 (Homo sapiens) (P05556 whole entry, looked up): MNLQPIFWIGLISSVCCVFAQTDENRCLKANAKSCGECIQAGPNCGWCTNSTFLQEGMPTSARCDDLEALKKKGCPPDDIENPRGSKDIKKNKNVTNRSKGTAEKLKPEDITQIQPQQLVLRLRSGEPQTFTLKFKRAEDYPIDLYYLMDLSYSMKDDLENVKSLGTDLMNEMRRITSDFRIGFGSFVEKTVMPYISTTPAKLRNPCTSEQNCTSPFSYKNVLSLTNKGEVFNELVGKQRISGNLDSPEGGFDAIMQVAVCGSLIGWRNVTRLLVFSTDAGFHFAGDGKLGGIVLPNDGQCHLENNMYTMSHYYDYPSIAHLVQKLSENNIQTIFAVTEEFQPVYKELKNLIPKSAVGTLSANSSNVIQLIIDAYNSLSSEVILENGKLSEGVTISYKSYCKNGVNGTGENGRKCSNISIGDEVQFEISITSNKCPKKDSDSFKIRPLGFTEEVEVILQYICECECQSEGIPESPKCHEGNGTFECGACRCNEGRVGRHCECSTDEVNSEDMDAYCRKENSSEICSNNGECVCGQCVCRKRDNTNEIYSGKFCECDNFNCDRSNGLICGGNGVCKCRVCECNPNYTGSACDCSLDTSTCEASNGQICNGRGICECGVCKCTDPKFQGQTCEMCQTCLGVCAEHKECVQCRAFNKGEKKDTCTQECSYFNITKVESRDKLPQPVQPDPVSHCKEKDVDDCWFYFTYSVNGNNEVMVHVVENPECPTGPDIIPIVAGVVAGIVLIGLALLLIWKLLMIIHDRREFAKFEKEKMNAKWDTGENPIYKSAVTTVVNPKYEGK
Sequence of Integrin beta-1 (Homo sapiens) + Integrin alpha-4 (Homo sapiens) (P13612 whole entry, looked up): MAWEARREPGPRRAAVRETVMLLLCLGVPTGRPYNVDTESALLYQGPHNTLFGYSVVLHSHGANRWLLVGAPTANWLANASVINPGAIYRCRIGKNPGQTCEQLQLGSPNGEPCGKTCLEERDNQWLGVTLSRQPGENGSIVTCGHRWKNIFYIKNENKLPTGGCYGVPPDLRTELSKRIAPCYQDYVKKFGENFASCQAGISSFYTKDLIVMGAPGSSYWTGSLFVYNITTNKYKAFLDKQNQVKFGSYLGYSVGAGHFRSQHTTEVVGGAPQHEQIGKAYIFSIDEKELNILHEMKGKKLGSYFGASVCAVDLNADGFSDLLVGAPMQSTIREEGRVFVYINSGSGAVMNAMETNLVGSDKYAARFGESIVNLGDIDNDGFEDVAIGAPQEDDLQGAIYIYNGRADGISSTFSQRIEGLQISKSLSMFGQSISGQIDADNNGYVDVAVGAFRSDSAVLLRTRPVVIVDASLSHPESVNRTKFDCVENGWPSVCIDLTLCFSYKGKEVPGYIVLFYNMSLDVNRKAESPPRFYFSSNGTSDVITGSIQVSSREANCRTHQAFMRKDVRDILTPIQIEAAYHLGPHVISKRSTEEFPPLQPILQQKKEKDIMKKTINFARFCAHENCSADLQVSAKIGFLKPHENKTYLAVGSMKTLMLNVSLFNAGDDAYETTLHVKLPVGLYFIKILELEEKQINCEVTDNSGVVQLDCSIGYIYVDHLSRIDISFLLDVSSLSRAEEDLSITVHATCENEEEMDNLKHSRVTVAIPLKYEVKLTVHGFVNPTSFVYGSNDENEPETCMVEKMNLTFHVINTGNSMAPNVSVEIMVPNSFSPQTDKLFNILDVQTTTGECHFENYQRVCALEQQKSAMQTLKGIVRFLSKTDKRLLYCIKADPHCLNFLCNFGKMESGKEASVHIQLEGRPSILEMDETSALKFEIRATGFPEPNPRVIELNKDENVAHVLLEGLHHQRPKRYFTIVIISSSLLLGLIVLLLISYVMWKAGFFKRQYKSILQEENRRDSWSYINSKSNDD
Sequence of ATP-binding cassette sub-family B member 6 (Homo sapiens) (Q9NP58 whole entry, looked up): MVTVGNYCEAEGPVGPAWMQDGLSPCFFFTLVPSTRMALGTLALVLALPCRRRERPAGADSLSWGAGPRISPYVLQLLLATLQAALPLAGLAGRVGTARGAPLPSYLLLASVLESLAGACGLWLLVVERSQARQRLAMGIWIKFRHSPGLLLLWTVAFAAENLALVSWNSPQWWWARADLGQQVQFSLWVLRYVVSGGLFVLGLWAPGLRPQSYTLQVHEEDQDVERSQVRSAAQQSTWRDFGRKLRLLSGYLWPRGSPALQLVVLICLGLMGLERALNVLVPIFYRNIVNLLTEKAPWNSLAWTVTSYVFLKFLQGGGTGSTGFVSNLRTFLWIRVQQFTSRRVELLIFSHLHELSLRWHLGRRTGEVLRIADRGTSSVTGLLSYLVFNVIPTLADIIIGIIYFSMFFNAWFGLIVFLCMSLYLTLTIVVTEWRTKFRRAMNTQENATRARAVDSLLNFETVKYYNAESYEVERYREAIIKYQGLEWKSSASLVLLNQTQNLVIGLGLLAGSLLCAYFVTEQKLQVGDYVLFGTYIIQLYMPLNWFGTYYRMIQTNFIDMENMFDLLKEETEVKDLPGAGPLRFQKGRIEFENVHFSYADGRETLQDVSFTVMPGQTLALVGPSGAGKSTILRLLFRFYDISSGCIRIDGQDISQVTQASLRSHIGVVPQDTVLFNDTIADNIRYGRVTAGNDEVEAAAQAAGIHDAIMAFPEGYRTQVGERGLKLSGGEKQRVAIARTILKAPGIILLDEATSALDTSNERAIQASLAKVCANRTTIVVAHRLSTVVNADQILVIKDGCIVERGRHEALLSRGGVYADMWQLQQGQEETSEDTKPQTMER

Take `Cc1cccc(Nc2ccccc2C(=O)O)c1C`: the percent of DMSO control GFP in assay [1] was 99.5% (inactive). Moreover, the results for the GFP response vs DMSO in assay [2] and in [4] were 102% (inactive) and 114% (inactive), respectively. Moreover, in [3], the percent response of DMSO control was 86.7% (inactive). Besides, in [5], the GFP response, % of DMSO was 102% (inactive). The molecule further yielded a double positive events in [6] of 65.8%. In assay [6], the vesicle binding response was 236% (inactive). Also, the inhibition in assay [7] is 4.84% (inactive); in assay [11] it was -8.96% (inactive); in assay [15], 5% (inactive). In assay [8], the superoxide response (% of plate) is 87.1% (inactive). In addition, the aptamer binding inhibition in [9] is -1% (inactive). In addition, the values for the response in assay [10] and in assay [12] were -5.24% (inactive) and -29.3% (inactive), respectively. In addition, in assay [13], the binding (% of control) is 101% (inactive). Besides, the efflux inhibition (fraction of control) in assay [14] is 0.08 (inactive). For the same molecule, the differentiation response in assay [16] was -12.9% (inactive).
As for `Cc1ccc(S(=O)(=O)N[C@@H](C)C(=O)N2CCC(C(=O)N3CCC[C@H]3C(=O)O)CC2)cc1`, in assay [1], the percent of DMSO control GFP is 95% (inactive). For the same molecule, the GFP response vs DMSO is 129% (inactive) in [2] and 79.2% (inactive) in [4]. The percent response of DMSO control in [3] was 103% (inactive). Further, the GFP response, % of DMSO in assay [5] was 88.4% (inactive). In assay [6], this molecule came in with a double positive events of 71%. In addition, the vesicle binding response in assay [6] is 174% (inactive). Further, the inhibition was 3.55% (inactive) in [7], -9.12% (inactive) in assay [11] and 8% (inactive) in assay [15]. Also, in assay [8], the superoxide response (% of plate) is 92.7% (inactive). The aptamer binding inhibition in assay [9] was 9% (inactive). The response in [10] was -2.38% (inactive); in assay [12], -1.19% (inactive). Further, the binding (% of control) in [13] was 100% (inactive). For the same molecule, in assay [14], the efflux inhibition (fraction of control) was -0.2 (inactive). For the same molecule, the differentiation response in [16] is 0% (inactive).
On to `CCc1cccc2c3c([nH]c12)C(CC)(CC(=O)O)OCC3` (stereo not drawn), for which the percent of DMSO control GFP in [1] is 103% (inactive). For the same molecule, the GFP response vs DMSO was 106% (inactive) in [2] and 93.3% (inactive) in assay [4]. In assay [3], the percent response of DMSO control is 100% (inactive). Also, the GFP response, % of DMSO in [5] is 100% (inactive). This molecule yielded a double positive events in assay [6] of 61.9%. Also, the vesicle binding response in assay [6] is 36.2% (inactive). Moreover, the results for the inhibition in [7], in [11] and in assay [15] were -4.6% (inactive), -11.4% (inactive) and -5% (inactive), respectively. In addition, the superoxide response (% of plate) in assay [8] is 107% (inactive). The aptamer binding inhibition in assay [9] is 1% (inactive). The response was -0.16% (inactive) in [10] and 1.09% (inactive) in [12]. Moreover, in [13], the binding (% of control) was 86.9% (inactive). For the same molecule, the efflux inhibition (fraction of control) in assay [14] was -0.26 (inactive). Also, the differentiation response in [16] was 3.18% (inactive).
Regarding `CC(C)(S)[C@@H](N)C(=O)O`, the percent of DMSO control GFP in assay [1] was 97.8% (inactive). Moreover, the GFP response vs DMSO in assay [2] is 109% (inactive); in [4], 101% (inactive). Besides, in assay [3], the percent response of DMSO control was 87.2% (inactive). Besides, the GFP response, % of DMSO in assay [5] was 98.9% (inactive). The same molecule gave a double positive events in assay [6] of 62.5%. Further, the vesicle binding response in [6] was 177% (inactive). Moreover, the values for the inhibition in assay [7], in [11] and in assay [15] were 0.94% (inactive), -6.4% (inactive) and 5% (inactive), respectively. Also, the superoxide response (% of plate) in [8] was 85% (inactive). Moreover, the aptamer binding inhibition in assay [9] was 6% (inactive). For the same molecule, the response in [10] is 1.94% (inactive); in assay [12], 0.19% (inactive). The binding (% of control) in assay [13] is 98.2% (inactive). Moreover, the efflux inhibition (fraction of control) in assay [14] was 0.08 (inactive). The differentiation response in assay [16] is 7.2% (inactive).
